According to PubChem BioAssay AID1053128 (The Scripps Research Institute Molecular Screening Center, 2014):
Values without a mark were called inactive. No rule for the calls is given here.

Experiment: DD(E) peptide probe displacement potency, late-stage follow-up, counter-screen for fibrin DD(E)-Tn6 binding project, biochemical, fluorescence polarization, dose response (AID 1053128)
Conditions: Fluorescence polarization counterscreen, Tn6 peptide/DD(E) assay

SMILES	IC50
Cc1cc2cc(CNC(=O)c3ccc(S(=O)(=O)N4CCOCC4)cc3)ccc2n1C	> 83.3 µM
Cc1cc2c(cc1S(=O)(=O)N1CCN(c3cccc(C)c3C)CC1)OCCN2C	> 83.3 µM
CN1C(=O)NC(c2ccccc2[N+](=O)[O-])C2=C1CCCC2=O (stereo not given)	> 83.3 µM
O=C(O)CCCNc1cc(N2CCN(C(=O)c3ccco3)CC2)c2noc3c2c1C(=O)c1ccccc1-3	> 83.3 µM
N#CC1=C(N)Oc2ccc3ccc(O)cc3c2C1c1ccsc1 (stereo not given)	> 83.3 µM
COc1ccc2ccccc2c1C(O)c1nccn1C (stereo not given)	> 83.3 µM
CCn1c(CSc2n[nH]c(N)n2)nc2cc(C(=O)O)ccc21	> 83.3 µM
NS(=O)(=O)c1ccc(NS(=O)(=O)c2ccc(NC(=O)c3ccc(-c4ccccc4)cc3)cc2)cc1	> 83.3 µM
Cc1cc(C)c(S(=O)(=O)NCCn2c(C)cc3ccccc32)c(C)c1	> 83.3 µM
Cc1cc2cc(CNS(=O)(=O)c3ccc4ccccc4c3)ccc2n1C	> 83.3 µM
